NS1 function inh – influenza NS1 inhibition | Potency, µM (titrated, usually from 46.1 µM), without a hit: top-dose activity, positive = more growth | 270,000 tested, 0.4% active | AID 2326; calls by dose curve; also: potency is read from the fitted curve at half-maximal effect; actives are rising curves; nearly all actives have a fitted effect of over 50% in size
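Recovery from NS1-induced slow growth read by OD600 in budding yeast switched to galactose assay medium (pH 6.0, -URA) at 1:100 dilution. Compound 23 nl per well; the matching strain lacking NS1 serves as control.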
Pf growth 96h – P. falciparum growth inhibition at 96 hour, primary screen for plastid delayed-death inhibitors | Potency, µM (doses to about 28.7 µM), for inactives: top-dose activity change, negative = inhibition, most hits filed as inhibitors | 320,000 tested, 6.9% active | P. falciparum luciferase reporter growth, 96 h | AID 504834; also: potency is read from the fitted curve at half-maximal effect; % is scaled to controls: 0 for no effect and ±100 for the full control effect
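P. falciparum expressing integrated firefly luciferase grown in erythrocytes (2% hematocrit, 0.05% parasitemia final) with compounds for 96 hours at 37 C, 5% CO2. Growth inhibition read as loss of luminescence after adding luciferase detection reagent.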
Shiga toxin inh – blocks Shiga toxin action in Vero cells; Vero cells, Shiga toxin protein synthesis inhibition reporter; inhibition, % at 38.7 µM; 290,000 tested, 9.2% active; AID 2315; in the data active = inhibition mostly above about 28%, no sharp cut-off; inactive = mostly below about 43%; also: 0% is about no effect
CHX counter – counter-screen for Shiga toxin inhibitors: cycloheximide protein synthesis inhibition; cell reporter, cycloheximide protein synthesis inhibition counterscreen; max response, %; 300,000 tested, 12% active; AID 2314; in the data active = max response mostly above about 13%, no sharp cut-off; inactive = mostly below about 14%; also: read at 38.3 µM for the half of the compounds with a filed dose; 0% is about no effect
Pf growth 48h – P. falciparum growth inhibition at 48 hours (one generation); P. falciparum luciferase growth in erythrocytes, 48 h; Potency, µM (series often up to 28.7 µM), without a hit: at the top dose activity change, negative = inhibition, actives largely listed as inhibitors; 310,000 tested, 5.9% active; also: potency is read from the fitted curve at half-maximal effect; % is scaled to controls: 0 for no effect and ±100 for the full control effect
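In quantitative HTS format, infected erythrocytes bearing luciferase-reporter parasites were treated for a single generation at 37 C. Luminescence after adding detection reagent served as the growth measure.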
Sm TGR block – blocks Schistosoma mansoni thioredoxin glutathione reductase; 360,000 tested, 3% active; AID 485364; purified TGR, DTNB reduction, TNB absorbance 405 nm; Potency, µM (top dose mostly 114 µM), for the others: at the highest dose activity change, negative = inhibition, hits mostly inhibitors; also: potency is read from the fitted curve at half-maximal effect; % is scaled to controls: 0 for no effect and ±100 for the full control effect; nearly all actives have a fitted effect of over 60% in size
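Kinetic colorimetric format: TGR-catalysed, NADPH-driven DTNB reduction monitored via TNB absorbance. Enzyme dispensed at 20 nM; compound exposure 15 min at room temperature before reaction start.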
An asterisk follows results filed as active; i = inactive; ? = inconclusive; / = not tested or not shown; [ ] = another dose, or the depositor's remark. A selection: hits, their analogues and other compounds. The true share with any hit is near 21%. Unless noted, calls follow the shape of the dose curve; as a rule, active = well fitted curve in the direction sought with a large enough effect; inconclusive = small, poorly fitted or top-dose-only effect, or another doubt; inactive = no such curve, though single readings can be large; an effect the other way counts as inactive or inconclusive.

SMILES | NS1 function inh | Pf growth 96h | Shiga toxin inh | CHX counter | Pf growth 48h | Sm TGR block
Cc1ccc(C)c(N2CCN(C(=O)CCC(=O)Nc3nnc(C(F)(F)F)s3)CC2)c1 | -22% | ? | 3 | -1 | 3% | 0%
O=C(COc1nsnc1N1CCOCC1)Nc1ccc(Br)cc1 | -1% | ? | -3 | -5 | 0% | 1%
CC(=O)Nc1ccc(SCc2csc(C)n2)cc1 | 15% | ? | 47* | 14 | ? | -18%
CC(C)(C)NC(=O)C(OC(=O)c1cccs1)c1ccccc1 (stereo not drawn) | 1% | -26% | 2 | 22* | 0% | 2%
CCCCCCSc1cccc(-c2nc3cc(C)ccn3c2NCc2ccccc2)c1 | / | ? | / | / | ? | 0%
S=C(NC1CCCC1)N1CCN(c2ccc(Cl)cc2)CC1 | -43% | 10% | 30 | -3 | -11% | /
CC(=O)c1ccc(N2CCN(c3ccc4cc(S(=O)(=O)N5CCCCC5)ccc4n3)CC2)cc1 | / | / | / | / | / | 1%
O=C1/C(=C/c2ccncc2)CCC/C1=C\c1ccncc1 | / | 49% | -21 | -7 | ? | 11µM*
COc1cc(/C=C2\N=C(C)OC2=O)cc(OC)c1OC | 10% | 5% | -12 | -1 | 1% | 18µM*
CCCCn1cnc2cc(NCc3ccc(OCC)cc3)ccc21 | / | / | / | / | / | 7%
CC[C@H](C)[C@H](NC(=O)[C@H](CCC(=O)O)NC(=O)[C@H](CO)NC(=O)[C@@H](NC(=O)[C@H](C)N)C(C)C)C(=O)N[C@@H](CCC(N)=O)C(=O)N[C@@H](CC(C)C)C(=O)N[C@@H](CCSC)C(=O)N[C@@H](Cc1cnc[nH]1)C(=O)N[C@@H](CC(N)=O)C(=O)N[C@@H](CC(C)C)C(=O)NCC(=O)N[C@@H](CCCCN)C(=O)N[C@@H](Cc1cnc[nH]1)C(=O)N[C@@H](CC(C)C)C(=O)N[C@@H](C)C(=O)N[C@@H](CO)C(=O)N[C@H](C(=O)N[C@@H](CCC(=O)O)C(=O)N[C@@H](CCCNC(=N)N)C(=O)N[C@@H](CCSC)C(=O)N[C@@H](CCC(N)=O)C(=O)N[C@@H](Cc1c[nH]c2ccccc12)C(=O)N[C@@H](CC(C)C)C(=O)N[C@@H](CCCNC(=N)N)C(=O)N[C@@H](CCCCN)C(=O)N[C@@H](CCCCN)C(=O)N[C@@H](CC(C)C)C(=O)N[C@@H](CCC(N)=O)C(=O)N[C@@H](CC(=O)O)C(=O)N[C@H](C(=O)N[C@@H](Cc1cnc[nH]1)C(=O)N[C@@H](CC(N)=O)C(=O)N[C@@H](Cc1ccccc1)C(=O)O)C(C)C)C(C)C | / | / | 8 | -4 | / | /
Cc1ccc(Nc2nc(-c3sc(C)nc3C)cs2)cc1 | -56% | ? | 58* | 25* | 31% | -20%
CC(C)CCn1c(=O)c2ccccc2n2c(CN(C)Cc3ccccc3)nnc12 | -17% | 13µM* | -14 | -4 | ? | -6%
CCOC(=O)C1CCCN(S(=O)(=O)c2ccc3c(c2)CCN3C(=O)CC)C1 (stereo not drawn) | / | / | / | / | / | -3%
CC1(C)CCC(=O)N2CC[C@H]3C[C@H](OC(=O)Nc4ccccc4)C[C@@H]1[C@H]32 | -35% | 50% | 39* | 36* | 130% | -19%
O=C(COc1ccc(F)cc1)Nc1ccc(Cl)c(-c2nc3ccccc3[nH]2)c1 | / | / | / | / | / | 5%
Cc1cccc(N(Cc2ccccc2)C(=O)c2ccc(C)c(S(=O)(=O)N3CCOCC3)c2)c1 | / | ? | / | / | 7.4µM* | 4%
CCOC(=O)c1c(S(=O)(=O)N2CCC(C)CC2)c(C)n(C)c1C | ? | 8.3µM* | 3 | 4 | 10% | -3%
CCOC(=O)Cn1c(=O)oc2cc(S(=O)(=O)N3CCN(c4cccc(Cl)c4)CC3)ccc21 | / | / | / | / | / | -29%
CC1(C)c2ssc(=S)c2-c2ccccc2N1C(=O)c1ccco1 | 7% | 1µM* | 2 | 1 | ? | 3%
COc1ccccc1N1C(=O)NC(=O)/C(=C/c2ccc3c4c(cccc24)CC3)C1=O | ? | -20% | 33 | 17* | 4% | 32µM*
Cc1cc(N2CCN(C)CC2)nc2ccc(NC(=S)N3CCN(c4cccc(Cl)c4)CC3)cc12 | -3% | 135% | -21 | 1 | ? | -10%
O=C(Nc1cnc2ccccn2c1=O)c1ccc(F)cc1 | ? | 13µM* | 58* | 33* | 172% | 3%
COc1ccc(CNC(=O)c2ccc3c(c2)CCN3S(=O)(=O)c2ccc(C)cc2)cc1 | / | / | / | / | / | 3%
CCn1c(O)c(/C=N/NC(=O)c2ccccc2)c(=O)[nH]c1=S | -5% | 58% | 44* | 31* | ? | -8%
SMILES | NS1 function inh | Pf growth 96h | Shiga toxin inh | CHX counter | Pf growth 48h | Sm TGR block
COc1ccc(CCNC(=O)c2cc(C(=O)c3cc(Cl)ccc3O)cn(CCc3ccc(OC)cc3)c2=O)cc1 | 1% | 0.52µM* | 16 | 13 | 1.7µM* | ?
CC(C)CN(CCCNC(=O)CN1C(=O)COc2ccc(S(=O)(=O)N3CCOCC3)cc21)CC(C)C | 3% | ? | 12 | -9 | 5% | -6%
CC(=O)C(/C=N/c1ncc(C(F)(F)F)cc1Cl)=C(\C)O | / | 13% | 10 | 16 | -15% | 8%
Cc1ccc2c(c1)N(S(=O)(=O)c1ccc(F)cc1)C(C(C)(C)C)CO2 (stereo not drawn) | -25% | 0% | 10 | 10 | 13µM* | 4%
Cc1ccc(C(=O)Nc2cccc(C(=O)N/N=C/c3ccc(F)cc3)c2)cc1 | 14% | ? | 58* | 27* | 53% | 0%
COc1ccc(Cc2nc3ccc(C(=O)NCCc4ccccn4)cc3o2)cc1OC | -2% | -18% | 20 | 14 | -42% | -1%
CCOC(=O)c1c(O)cc(C)cc1Nc1ccccc1 | -4% | ? | -2 | 11 | -18% | -1%
CC1CN(Cc2csc(-c3ccc(Cl)cc3)n2)CC(C)O1 (stereo not drawn) | / | 251% | 117* | 47 | 177% | 1%
CN(C)C=Nc1ccc2nc3c(cc2c1)[nH]c1ccccc13 | -5% | -72% | 74* | 39* | ? | -22%
CC1(C)CC(=O)C2=C(C1)NC1=C(C(=O)c3ccccc31)C2c1ccccc1 (stereo not drawn) | 26% | ? | -7 | -2 | 13µM* | ?
O=C(Nc1ccc(O)c(-c2nc3ccccc3o2)c1)C1(c2ccc(Cl)cc2)CCCC1 | -13% | ? | 8 | 14 | 2.3µM* | 0%
Cc1ccc(/C=N/NC(=O)c2ccncc2)s1 | -1% | -30% | 20 | 15 | ? | 0%
CC(C)N(C1=N/C(=C\c2ccco2)C(=O)N1c1ccccc1)C(C)C | 9% | -19% | -5 | 3 | / | 40µM*
COc1cc(-c2c(-c3ccc4c(c3)OCO4)noc2-c2ccsc2)ccc1F | -8% | ? | 18 | 15* | ? | -12%
Cc1ccc2nc(N3CCN(Cc4ccc(F)cc4)C3=O)c(C)cc2c1 | -171% | / | 41 | 20* | 25% | 8%
CC1CN(c2cc(-c3ccccc3)c3ccccc3n2)CC(C)O1 (stereo not drawn) | -22% | 2.6µM* | 37 | -3 | / | 7%
COc1ccc(Cl)cc1NC(=O)CN(c1cccc(C)c1C)S(=O)(=O)c1ccccc1 | / | / | / | / | / | -2%
O=C(Nc1ccc(CN2CCCCC2)cc1)c1ccc(Br)o1 | 3%[9.22 µM] | / | 79* | 31* | ? | -10%
COc1ccc(Cn2c(C3CC3)nc3ccc(NC(=O)c4ccco4)cc3c2=O)cc1 | -36% | 2.1µM* | 47 | 24 | 2.9µM* | -31%
Cn1c(=S)n(/N=C/c2ccc3c(c2)OCO3)c2ccccc21 | -1% | -3%[5.75 µM] | 5 | -4 | 35% | 5%
CCOC(=O)C1CCN(C(=O)CCc2c(C)nc3ncnn3c2C)CC1 | 10% | 15µM* | -24 | -6 | / | -15%
COc1ccccc1-n1nnnc1SCC(=O)NCC1(N2CCOCC2)CCCCC1 | / | ? | / | / | ? | -7%
Oc1c(Cl)cc(Cl)cc1C=Nc1ccccc1N1CCCC1 | -36% | ? | 3 | 9 | ? | 16µM*
CCn1cc(Cl)c(C(=O)N2N=C(c3ccc4ccccc4c3)CC2c2ccccc2O)n1 (stereo not drawn) | 23% | 1.5µM* | 7 | 3 | 2.1µM* | 0%
Cc1cccc(-c2cc(N)n(-c3ccccc3)n2)c1 | / | i | 65* | 45* | 335% | -7%
